Assay [1] has as its target RAC-alpha serine/threonine-protein kinase (Homo sapiens) (UniProt P31749). The settings on record: at 0.1 µM.
The target is the same in assay [2]. The conditions noted are these: at 1 µM.
In assay [3] the target is RAC-beta serine/threonine-protein kinase (Homo sapiens) (UniProt P31751). The conditions noted are these: at 0.1 µM.
For assay [4] the target is unchanged. The conditions noted are these: at 1 µM.
In assay [5] the target is RAC-gamma serine/threonine-protein kinase (Homo sapiens) (UniProt Q9Y243). The conditions noted are these: at 0.1 µM.
RAC-gamma serine/threonine-protein kinase (Homo sapiens), sequence (Q9Y243 whole entry): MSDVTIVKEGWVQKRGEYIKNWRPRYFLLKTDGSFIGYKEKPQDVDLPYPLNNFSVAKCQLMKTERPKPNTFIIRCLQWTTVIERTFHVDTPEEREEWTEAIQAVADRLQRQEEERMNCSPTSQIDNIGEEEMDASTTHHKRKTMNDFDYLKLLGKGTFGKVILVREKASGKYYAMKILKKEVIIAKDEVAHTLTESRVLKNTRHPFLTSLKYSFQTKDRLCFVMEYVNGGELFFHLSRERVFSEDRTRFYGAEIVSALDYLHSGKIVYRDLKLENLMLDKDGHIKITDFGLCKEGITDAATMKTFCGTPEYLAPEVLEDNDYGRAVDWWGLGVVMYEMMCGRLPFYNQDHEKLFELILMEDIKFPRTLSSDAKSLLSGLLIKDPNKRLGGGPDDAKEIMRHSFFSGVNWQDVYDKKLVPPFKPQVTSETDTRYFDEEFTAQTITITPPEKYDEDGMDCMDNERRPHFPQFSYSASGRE
Assay [6] has the same target. The conditions noted are these: at 1 µM.
Assay [7] deals with G protein-coupled receptor kinase 6 (Homo sapiens) (UniProt P43250). The conditions noted are these: at 0.1 µM.
G protein-coupled receptor kinase 6 (Homo sapiens), sequence (P43250 whole entry, looked up): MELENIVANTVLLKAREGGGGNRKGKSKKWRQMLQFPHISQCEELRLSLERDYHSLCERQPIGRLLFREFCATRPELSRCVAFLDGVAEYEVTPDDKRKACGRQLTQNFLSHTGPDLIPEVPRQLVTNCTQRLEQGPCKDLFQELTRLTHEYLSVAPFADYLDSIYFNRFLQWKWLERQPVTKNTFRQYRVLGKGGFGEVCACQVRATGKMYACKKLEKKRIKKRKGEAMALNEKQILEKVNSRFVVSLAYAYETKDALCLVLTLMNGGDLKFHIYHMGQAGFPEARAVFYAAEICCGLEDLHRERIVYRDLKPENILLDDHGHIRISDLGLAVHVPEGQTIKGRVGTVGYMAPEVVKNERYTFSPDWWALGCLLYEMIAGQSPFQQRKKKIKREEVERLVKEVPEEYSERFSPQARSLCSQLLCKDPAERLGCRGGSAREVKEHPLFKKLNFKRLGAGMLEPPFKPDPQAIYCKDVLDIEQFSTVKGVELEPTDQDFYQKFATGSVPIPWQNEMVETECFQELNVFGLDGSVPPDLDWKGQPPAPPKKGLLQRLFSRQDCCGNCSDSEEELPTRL
Assay [8] shares this target. The settings on record: at 1 µM.
For assay [9], the target named is T1, Rhodopsin kinase GRK7 (Homo sapiens) (UniProt Q8WTQ7).
T1 sequence (whole entry): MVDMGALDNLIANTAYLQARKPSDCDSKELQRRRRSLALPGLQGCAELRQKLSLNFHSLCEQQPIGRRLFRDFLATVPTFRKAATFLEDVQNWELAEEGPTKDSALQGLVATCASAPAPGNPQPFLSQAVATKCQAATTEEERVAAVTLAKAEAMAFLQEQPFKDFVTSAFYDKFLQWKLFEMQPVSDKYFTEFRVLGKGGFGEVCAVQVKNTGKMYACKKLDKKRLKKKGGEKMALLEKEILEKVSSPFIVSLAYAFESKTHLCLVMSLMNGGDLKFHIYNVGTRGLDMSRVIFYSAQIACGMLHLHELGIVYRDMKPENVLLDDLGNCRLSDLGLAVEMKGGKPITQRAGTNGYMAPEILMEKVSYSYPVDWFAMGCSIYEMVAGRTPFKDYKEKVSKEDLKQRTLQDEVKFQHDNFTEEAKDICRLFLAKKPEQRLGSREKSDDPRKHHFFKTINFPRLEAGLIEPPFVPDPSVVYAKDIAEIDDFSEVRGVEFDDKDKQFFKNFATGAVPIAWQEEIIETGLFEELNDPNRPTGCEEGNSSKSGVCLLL
The conditions noted are these: at 0.1 µM.

For assay [10], the target named is T1, Rhodopsin kinase GRK7 (Homo sapiens). The settings on record: at 1 µM.

These results are taken from ChEMBL document CHEMBL1961873, “Compounds: GSK PKIS; Assays: Nanosyn kinase panel” (2012).

RAC-alpha serine/threonine-protein kinase (Homo sapiens), sequence (P31749 whole entry): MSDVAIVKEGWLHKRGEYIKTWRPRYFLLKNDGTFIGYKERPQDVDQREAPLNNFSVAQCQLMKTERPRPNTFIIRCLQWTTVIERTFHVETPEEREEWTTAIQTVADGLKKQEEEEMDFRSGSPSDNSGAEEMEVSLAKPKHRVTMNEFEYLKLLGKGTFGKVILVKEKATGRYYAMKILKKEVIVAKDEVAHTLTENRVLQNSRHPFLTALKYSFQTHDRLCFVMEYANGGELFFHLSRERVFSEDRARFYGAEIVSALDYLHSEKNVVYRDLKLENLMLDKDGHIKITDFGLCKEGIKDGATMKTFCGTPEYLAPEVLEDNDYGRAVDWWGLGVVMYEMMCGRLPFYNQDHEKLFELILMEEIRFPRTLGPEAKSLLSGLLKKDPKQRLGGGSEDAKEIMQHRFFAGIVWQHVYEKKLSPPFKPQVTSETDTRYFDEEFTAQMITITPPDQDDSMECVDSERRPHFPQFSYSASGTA
RAC-beta serine/threonine-protein kinase (Homo sapiens), sequence (P31751 whole entry): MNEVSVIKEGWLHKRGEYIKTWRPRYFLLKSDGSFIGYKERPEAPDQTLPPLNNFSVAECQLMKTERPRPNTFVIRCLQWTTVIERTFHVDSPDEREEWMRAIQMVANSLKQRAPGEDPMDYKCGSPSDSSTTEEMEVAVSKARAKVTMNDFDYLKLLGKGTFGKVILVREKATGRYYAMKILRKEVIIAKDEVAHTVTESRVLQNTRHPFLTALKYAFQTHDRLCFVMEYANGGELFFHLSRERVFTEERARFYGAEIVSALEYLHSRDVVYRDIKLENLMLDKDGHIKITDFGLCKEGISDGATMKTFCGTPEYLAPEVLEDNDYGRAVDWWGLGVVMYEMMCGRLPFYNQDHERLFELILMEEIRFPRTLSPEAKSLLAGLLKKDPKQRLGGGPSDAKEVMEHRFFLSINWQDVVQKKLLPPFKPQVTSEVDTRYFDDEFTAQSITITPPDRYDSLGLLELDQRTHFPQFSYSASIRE

The inhibition is the change of the read-out against control, counted positive when it falls. For `CN1CCC(n2cnc(-c3ccc(F)cc3)c2-c2ccnc(Nc3ccccc3)n2)CC1`, the inhibition in [1] was determined as 0.23%; in [2], 1.05%; in assay [3], 0.63%; in assay [4], 0.8%; in [5], 2.25%; in assay [6], 5.43%. For the same molecule, the inhibition in assay [7] worked out at 2.34%; in [8] it was 2.65%; in [9], 2.84%; in [10], 6.42%.
As to `COc1cc(N2CCN(C(C)C)CC2)ccc1Nc1nc(Nc2ccc(F)cc2C(N)=O)c2cc[nH]c2n1`, the inhibition in [1] is 0.91%; in assay [2], 2.86%; in [3], 1.62%; in [4], 3.68%; in assay [5] it was 1.62%; in assay [6], 4.8%. Besides, the inhibition in assay [7] worked out at 3.9%; in assay [8] it was 14.3%; in [9] it was 5.3%; in assay [10], 10.1%.
As for `Fc1ccc(-c2cc(-c3c[nH]nc3-c3ccccn3)ccn2)cc1`, the inhibition turned out to be 0.11% in assay [1]; 0.95% in assay [2]; 1.68% in [3]; 2.45% in assay [4]; 0.98% in [5]; 1.5% in [6]. The inhibition in [7] worked out at 7.85%; in [8], 15.7%; in [9], 3.52%; in assay [10], 13.4%.
For `Cc1cccc2c1NC(=O)/C2=N\Nc1ccc(S(N)(=O)=O)cc1`, the inhibition in assay [1] was determined as 1.04%; in [2], 1.19%; in assay [3], 2.18%; in assay [4] it was 1.39%; in assay [5], 1.07%; in [6], 1.15%. Besides, the inhibition in [7] is 2.1%; in assay [8], 3.62%; in assay [9], 1.49%; in assay [10], -6.16%.
In the case of `COc1ccc(-c2oc3ncnc(N)c3c2-c2ccc(NC(=O)Nc3cc(C(F)(F)F)ccc3F)cc2)cc1`, the inhibition worked out at 1.18% in assay [1]; 1.66% in assay [2]; 3.21% in assay [3]; 2.57% in assay [4]; 1.23% in [5]; 2.55% in assay [6]. Moreover, the inhibition in assay [7] is 4.19%; in assay [8] it was 12.7%; in [9], 4.51%; in assay [10], 22%.
As to `COc1ccc(-c2cc(-c3c[nH]nc3-c3ccccn3)ccn2)cc1`, the inhibition in assay [1] stood at 0.93%; in [2] it was 1.5%; in assay [3] it was 2.54%; in assay [4] it was 1.95%; in [5], 1.66%; in [6] it was 1.52%. For the same molecule, the inhibition in [7] turned out to be 8.13%; in assay [8] it was 8.91%; in [9] it was 3.59%; in [10], 6.26%.
Regarding `Fc1ccc(-c2nn3ncccc3c2-c2ccnc(Nc3ccc4c(c3)OCCO4)n2)cc1`, the inhibition turned out to be 0.05% in [1]; 0.97% in assay [2]; 1.99% in assay [3]; 1.14% in assay [4]; 0.88% in assay [5]; 1.56% in assay [6]. Moreover, the inhibition in assay [7] turned out to be 2.14%; in assay [8], 1.87%; in assay [9], 1.38%; in assay [10] it was 5.57%.
Consider `CCn1cc(-c2ccnc3[nH]ccc23)c(-c2cccc(NC(=O)Nc3ccc(OCc4ccccc4)cc3)c2)n1`, for which the inhibition in assay [1] is 1.5%; in assay [2], 1.68%; in [3] it was 1.8%; in assay [4], 3.99%; in assay [5] it was 0.23%; in assay [6] it was 2.59%. For the same molecule, the inhibition is -2.36% in assay [7], 0.99% in [8], 3.4% in assay [9] and -2.29% in [10].
In the case of `CN1CCC(n2cnc(-c3ccc(F)cc3)c2-c2ccnc(N)n2)CC1`, the inhibition in assay [1] came out at 0.24%; in [2] it was 0.29%; in [3], 0.39%; in assay [4], 0.66%; in assay [5], 2.57%; in [6], 2.05%. Moreover, the inhibition was 1.6% in [7], 2.25% in [8], 3.11% in [9] and 5.7% in assay [10].
As to `CCN1CCC(CC(=O)Nc2n[nH]c3nnc(-c4cccc(F)c4F)cc23)CC1`, the inhibition was 0.38% in assay [1]; 0.44% in assay [2]; -1.36% in assay [3]; 0.79% in [4]; -0.3% in assay [5]; 3.08% in assay [6]. The inhibition in [7] was determined as 1.19%; in assay [8] it was 2.16%; in assay [9], 6.3%; in assay [10] it was 3.7%.
As for `Cc1ccc2c(-c3ccnc(Nc4ccccc4)n3)c(-c3ccc(F)cc3)nn2n1`, the inhibition in [1] was 0.59%; in assay [2], 0.99%; in assay [3], 2.02%; in assay [4], 1.95%; in [5] it was 1.53%; in [6] it was 1.01%. In addition, the inhibition in [7] was 0.38%; in [8], -3.54%; in [9] it was 1.12%; in [10], -6.29%.
Regarding `CCN(CC)S(=O)(=O)c1ccc(OC)c(Nc2ncc(-c3ccccc3)o2)c1`, the inhibition in [1] is 0.87%; in [2], -0.4%; in assay [3] it was 0.37%; in assay [4], 0.18%; in assay [5], 2.3%; in [6], -1.03%. The inhibition in assay [7] is 1.87%; in assay [8], -0.46%; in [9] it was 3.17%; in [10], -3.96%.
Turning to `CC(C)(CO)CNC(=O)c1ccc2c(c1)/C(=N/Nc1ccc(S(N)(=O)=O)cc1)C(=O)N2`, the inhibition in [1] was 0.16%; in assay [2], -0.56%; in assay [3], -1.39%; in assay [4], 0.25%; in assay [5], -0.59%; in assay [6], 2.3%. For the same molecule, the inhibition was 0.67% in [7], 9.38% in assay [8], 2.93% in assay [9] and -0.41% in assay [10].
As to `O=C(O[C@H]1CN[C@H](C#Cc2cc3ncnc(Nc4ccc(Cc5ccccc5)cc4)c3s2)C1)N1CCOCC1`, the inhibition in assay [1] was -0.07%; in assay [2], 1.54%; in assay [3] it was 0.98%; in [4] it was 1.79%; in [5] it was 0.38%; in [6], 1.99%. Also, the inhibition in [7] was -0.99%; in assay [8] it was 1.46%; in [9], 5.43%; in [10], 0.52%.
`COc1ccc(-c2nn3ncccc3c2-c2ccnc(Nc3ccc4c(c3)OCCO4)n2)cc1`: the inhibition was -0.35% in [1]; -0.09% in [2]; -0.91% in assay [3]; -0.18% in assay [4]; 0.24% in [5]; 2.32% in [6]. Further, the inhibition is -1.91% in assay [7], -1.49% in assay [8], 4.16% in assay [9] and 2.81% in assay [10].
In the case of `COc1cc(Nc2nccc(Nc3ccc4c(C)n[nH]c4c3)n2)cc(OC)c1OC`, the inhibition came out at 0.02% in [1]; 1.09% in assay [2]; 0.52% in assay [3]; 1.19% in assay [4]; 0.72% in assay [5]; 1.18% in assay [6]. Besides, the inhibition is -0.47% in assay [7], -4.13% in assay [8], 1.14% in assay [9] and -1.95% in assay [10].
On to `Cc1ccc(O)cc1Nc1ccnc2cc(-c3ccccn3)ccc12`, for which the inhibition in [1] is 1.31%; in [2], 1.02%; in assay [3] it was 2.69%; in [4], 2.45%; in assay [5] it was 1.16%; in assay [6], 2.32%. Moreover, the inhibition was 1.43% in [7], -3.7% in assay [8], 4% in assay [9] and -2.85% in [10].
